The target of assay [1] is Progesterone receptor (Homo sapiens) (UniProt P06401). The assay is described as follows: qHTS assay to identify small molecule antagonists of the progesterone receptor (PR) signaling pathway (AID 1346795; active means well fitted inhibition curve with a large enough effect in the signal ratio in the repeat runs, not every such curve was filed as active; the % refers to the signal ratio; further: potency means the concentration at half of the fitted maximal effect). A digest of the protocol: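 Antagonist mode with agonist R5020 at 1 nM final and 16 hr incubation at 37C. Reporter was beta-lactamase driven by UAS in HEK293T (PR-UAS-bla), 2% charcoal-stripped serum; signal from LiveBLAzer FRET substrate, 2 hr at room temperature.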
Chain of Progesterone receptor (Homo sapiens) (P06401 whole entry, looked up): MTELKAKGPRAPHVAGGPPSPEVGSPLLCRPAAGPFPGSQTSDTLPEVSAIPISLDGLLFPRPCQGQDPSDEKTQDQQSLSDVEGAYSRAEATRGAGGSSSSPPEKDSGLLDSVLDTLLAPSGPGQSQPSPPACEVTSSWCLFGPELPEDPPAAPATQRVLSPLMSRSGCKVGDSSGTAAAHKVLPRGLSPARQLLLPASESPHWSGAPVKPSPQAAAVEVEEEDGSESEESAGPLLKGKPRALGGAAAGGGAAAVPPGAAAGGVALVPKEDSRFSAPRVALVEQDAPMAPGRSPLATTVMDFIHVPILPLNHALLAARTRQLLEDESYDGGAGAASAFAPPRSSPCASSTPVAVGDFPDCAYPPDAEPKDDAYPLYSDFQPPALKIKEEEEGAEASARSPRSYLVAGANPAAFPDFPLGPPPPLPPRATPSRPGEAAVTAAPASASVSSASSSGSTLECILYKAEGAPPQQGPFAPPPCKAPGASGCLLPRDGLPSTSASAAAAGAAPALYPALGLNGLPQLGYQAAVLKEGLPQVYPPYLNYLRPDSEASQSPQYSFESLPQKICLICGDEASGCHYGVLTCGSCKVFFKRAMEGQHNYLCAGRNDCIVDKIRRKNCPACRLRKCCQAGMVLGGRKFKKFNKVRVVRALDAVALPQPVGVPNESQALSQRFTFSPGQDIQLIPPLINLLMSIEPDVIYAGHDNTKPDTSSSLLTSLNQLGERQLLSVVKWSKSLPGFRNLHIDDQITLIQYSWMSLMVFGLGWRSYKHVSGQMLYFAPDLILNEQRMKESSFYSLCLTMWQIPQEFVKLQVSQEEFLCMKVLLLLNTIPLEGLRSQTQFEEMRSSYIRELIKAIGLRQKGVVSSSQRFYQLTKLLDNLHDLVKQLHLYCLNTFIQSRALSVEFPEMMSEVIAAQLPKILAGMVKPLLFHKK
In general terms: In qHTS, concentration-response curves come from the screen itself.

The nature of assay [2]: qHTS assay to identify small molecule antagonists of the progesterone receptor (PR) signaling pathway - cell viability counter screen (AID 1346798). Further: nearly all actives have a fitted effect of over 50% in size. Further: potency means the concentration at half of the fitted maximal effect. Summed up:
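Cytotoxicity read as CellTiter-Glo luminescence (30 min, room temperature) in the same wells as the beta-lactamase readout. HEK293T PR-UAS-bla cells in charcoal-stripped 2% FBS received compound and R5020, then 16 h at 37C, 5% CO2.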

Assay [3] in a line: qHTS assay to identify small molecule agonists of the progesterone receptor (PR) signaling pathway - cell viability counter screen (AID 1346799; calls by dose curve; further: nearly all actives have a fitted effect of over 45% in size). Summed up:
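Cytotoxicity measured by CellTiter-Glo luminescence (30 min, RT) in the same wells as the PR beta-lactamase agonist read. Those HEK293T cells had 16 h compound treatment at 37 C in 2% charcoal-stripped FBS medium.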

Assay [4] is described as follows: qHTS assay to identify small molecule agonists of the TGF-beta/Smad signaling pathway - cell viability counter screen (AID 1346829). Further: top concentration of the series differs between compounds; nearly all actives have a fitted effect of over 45% in size. A digest of the protocol: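 After overnight seating at 37 C and 5% CO2, reporter cells got compounds for 5 hr and FRET substrate for 2 hr; cell viability then came from CellTiter-Glo luminescence.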
A short description of assay [5]: qHTS assay to identify small molecule agonists of the TGF-beta/Smad signaling pathway (AID 1346859; active means well fitted activation curve with a large enough effect in the signal ratio in the repeat runs, not every such curve was filed as active; the % refers to the signal ratio; further: series mostly up to about 77 µM). A digest of the protocol:
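Fluorescence (ex 405 nm; em 460 and 530 nm) was read 2 h after LiveBLAzer FRET substrate at RT. The preceding compound treatment of overnight-plated SBE-bla HEK293T cells lasted 5 h at 37 C.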

The target in assay [6] is Thyrotropin-releasing hormone receptor (Homo sapiens) (UniProt P34981). The assay is described as follows: qHTS assay to identify small molecule antagonists of the thyrotropin-releasing hormone receptor (TRHR) signaling pathway (AID 1346877; active means well fitted inhibition curve with a large enough effect in the repeat runs, not every such curve was filed as active; further: potency means the concentration at half of the fitted maximal effect). A digest of the protocol:
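Calcium signal in dye-loaded TRHR/HEK293 cells; compounds added 5 min before TRH (1 nM final); fluorescence monitored 3 min at 1 s steps.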

Assay [7] has the same target. In words: qHTS assay to identify small molecule agonists of the thyrotropin-releasing hormone receptor (TRHR) signaling pathway (AID 1346891; calls by dose curve; further: potency means the concentration at half of the fitted maximal effect; on activation: series mostly up to about 58 µM). A digest of the protocol:
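Agonist-mode intracellular calcium readout: kinetic fluorescence over 3 min at 1 s intervals after compound addition to TRHR-HEK293 cells (18 h seeded, 2 h dye-loaded at 37 C). Fifteen concentrations, triplicates.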

The nature of assay [8]: Human pregnane X receptor (PXR) small molecule agonists, qHTS cell viability counter screen (AID 1346977). Further: nearly all actives have a fitted effect of over 50% in size. Further: potency means the concentration at half of the fitted maximal effect. Summed up: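 Same-well viability read: CellTiter-Fluor added after 23 hr compound exposure, fluorescence measured 1 hr later. Cells were PXR-Luc HepG2 seeded at 2,000/well in 5% charcoal-stripped FBS medium, rested 5 hr before dosing at 37 C.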
Assay [9] can be described thus: Caspase-3/7 induction in HepG2 cells by small molecules, qHTS assay (AID 1346978). Further: nearly all actives have a fitted effect of over 15% in size. Summed up:
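Wild-type HepG2 cells (2,000/well) were settled 5 h at 37 C, 5% CO2, then exposed to compounds in DMSO for 17 h. Caspase-3/7 activity was read by luminescence 30 min after adding Caspase-Glo 3/7 reagent at room temperature.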

Assay [10] in a line: Caspase-3/7 induction in CHO-K1 cells by small molecules, qHTS cell viability counter screen (AID 1346979). Further: nearly all actives have a fitted effect of over 35% in size. Further: potency means the concentration at half of the fitted maximal effect. A digest of the protocol:
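Cytotoxicity counter screen: CellTiter-Fluor added to compound-treated wild-type CHO-K1 cells at 16 h (37C, 5% CO2), fluorescence measured 1 h later; same wells as caspase-3/7 measurement.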

Assay [11] in a line: Caspase-3/7 induction in CHO-K1 cells by small molecules, qHTS assay (AID 1346980). Further: nearly all actives have a fitted effect of over 15% in size. Summed up:
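Wild-type cells were seeded at 1,500 per well and settled 5 hr at 37 C, 5% CO2, then exposed to DMSO-dissolved compounds for 17 hr. Caspase-Glo 3/7 reagent was added, and luminescence was read after 30min at room temperature.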

A short description of assay [12]: Caspase-3/7 induction in HepG2 cells by small molecules, qHTS cell viability counter screen (AID 1346981). Further: nearly all actives have a fitted effect of over 30% in size. Further: potency means the concentration at half of the fitted maximal effect. A digest of the protocol:
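After a 5-hr attachment period at 37 C and 5% CO2, wild-type HepG2 cells received compounds in DMSO. Sixteen hours later CellTiter-Fluor was dispensed and the fluorescent signal quantified after a further hour.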

The target in assay [13] is Nuclear receptor subfamily 1 group I member 2 (Homo sapiens) (UniProt O75469). The assay is described as follows: Human pregnane X receptor (PXR) small molecule agonists, qHTS assay (AID 1346982). Further: nearly all actives have a fitted effect of over 35% in size. Summed up: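 Tox21 qHTS; PXR-Luc HepG2; compounds pinned from DMSO; 24 hr, 37 C; ONE-Glo luciferase detection, 30 min room temperature.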
Chain of Nuclear receptor subfamily 1 group I member 2 (Homo sapiens) (O75469 whole entry, looked up): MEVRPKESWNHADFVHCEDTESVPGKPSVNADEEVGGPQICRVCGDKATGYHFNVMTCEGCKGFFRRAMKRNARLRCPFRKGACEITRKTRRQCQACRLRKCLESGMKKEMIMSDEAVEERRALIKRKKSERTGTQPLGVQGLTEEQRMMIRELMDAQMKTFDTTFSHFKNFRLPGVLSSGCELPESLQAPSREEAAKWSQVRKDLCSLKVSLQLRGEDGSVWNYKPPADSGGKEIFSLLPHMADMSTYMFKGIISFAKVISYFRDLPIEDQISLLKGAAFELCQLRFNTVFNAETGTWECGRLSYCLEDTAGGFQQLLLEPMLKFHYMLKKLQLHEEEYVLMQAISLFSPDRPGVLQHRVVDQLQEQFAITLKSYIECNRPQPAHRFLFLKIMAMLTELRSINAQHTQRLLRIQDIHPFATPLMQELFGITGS
Assay [14] deals with Nuclear receptor subfamily 1 group I member 2 (Rattus norvegicus) (UniProt Q9R1A7). The assay is described as follows: Rat pregnane X receptor (rPXR) activation by small molecules, qHTS assay (AID 1346983). Further: nearly all actives have a fitted effect of over 20% in size. To be noted: rPXR luciferase reporter cells, One-Glo luminescence, 24 h; stronger effect = higher value. A digest of the protocol: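 Cell-based rPXR luciferase reporter assay, 2,000 cells per well, rested 5hr at 37 C before compound addition in DMSO, then 24 hr at 37 C. One-Glo reagent was added and luminescence read after 30 min at room temperature.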
Chain of Nuclear receptor subfamily 1 group I member 2 (Rattus norvegicus) (Q9R1A7 whole entry, looked up): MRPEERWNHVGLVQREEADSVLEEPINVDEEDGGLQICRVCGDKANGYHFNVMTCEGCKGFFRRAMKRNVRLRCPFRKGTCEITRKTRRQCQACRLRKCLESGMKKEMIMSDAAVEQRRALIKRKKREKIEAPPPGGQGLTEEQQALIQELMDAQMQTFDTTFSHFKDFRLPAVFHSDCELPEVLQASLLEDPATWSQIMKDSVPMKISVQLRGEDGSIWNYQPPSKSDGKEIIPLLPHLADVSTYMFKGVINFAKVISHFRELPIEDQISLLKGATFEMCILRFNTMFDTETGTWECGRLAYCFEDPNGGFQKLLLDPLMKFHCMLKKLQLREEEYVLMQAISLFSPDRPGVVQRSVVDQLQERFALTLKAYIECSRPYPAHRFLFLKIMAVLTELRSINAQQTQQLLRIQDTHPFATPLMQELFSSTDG

Assay [15] deals with Nuclear receptor subfamily 1 group I member 2 (Homo sapiens) (UniProt O75469). The assay is described as follows: CYP3A4 induction through human pregnane X receptor (PXR) by small molecules, qHTS assay (AID 1346984). Further: nearly all actives have a fitted effect of over 40% in size. A digest of the protocol: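 Cells (DPX-2; HepG2 with PXR element plus CYP3A4-promoter luciferase) settled 5hr, then were treated 24hr at 37C. A 3hr, 3uM-final Luciferin-IPA step preceded luminescence measurement with One-Glo.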

Assay [16] has the same target. In words: Human pregnane X receptor (PXR) activation by small molecules, qHTS assay (AID 1346985). Further: nearly all actives have a fitted effect of over 40% in size. Summed up:
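DPX-2 cells (HepG2 co-transfected with a PXR response element and a CYP3A4-promoter luciferase construct) were seeded at 2,000 per well, rested 5 hr at 37C, then exposed to DMSO-dissolved compounds for 24 hr. Activation was read as luciferase luminescence.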

The target of assay [17] is Cytochrome P450 2D6 (Homo sapiens) (UniProt P10635). The assay is described as follows: Cytochrome P450 Family 2 Subfamily D Member 6 (CYP2D6) small molecule antagonists: luciferase reporter qHTS assay (AID 1671196). Further: nearly all actives have a fitted effect of over 50% in size. Further: potency means the concentration at half of the fitted maximal effect. A digest of the protocol:
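Room-temperature luminescent CYP2D6 activity assay: compound preincubated 10 min with enzyme–substrate mix, NADPH-initiated reaction 1 h, detection reagent 20 min before reading.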
For orientation: A reporter such as luciferase makes a cellular process visible.

For assay [18], the target named is Cytochrome P450 2C19 (Homo sapiens) (UniProt P33261). The assay is described as follows: Cytochrome P450 Family 2 Subfamily C Member 19 (CYP2C19) small molecule antagonists: luciferase reporter qHTS assay (AID 1671197). Further: nearly all actives have a fitted effect of over 65% in size. Further: potency means the concentration at half of the fitted maximal effect. A digest of the protocol:
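Inhibition of CYP2C19 was scored from loss of luminescence in a P450-Glo proluciferin substrate assay, NADPH-started and run 1 h at 37C, with ketoconazole as positive control.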

Assay [19] deals with Cytochrome P450 2C9 (Homo sapiens) (UniProt P11712). The assay is described as follows: Cytochrome P450 Family 2 Subfamily C Member 9 (CYP2C9) small molecule antagonists: luciferase reporter qHTS assay (AID 1671198). Further: nearly all actives have a fitted effect of over 50% in size. Further: potency means the concentration at half of the fitted maximal effect. Summed up: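 CYP2C9 activity was measured with a P450-Glo proluciferin substrate. Enzyme–substrate mix was held with compound for 10 min at room temperature, then NADPH regeneration solution was added for 1 h at 37C. Luciferin product was read as luminescence.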
Chain of Cytochrome P450 2C9 (Homo sapiens) (P11712 whole entry, looked up): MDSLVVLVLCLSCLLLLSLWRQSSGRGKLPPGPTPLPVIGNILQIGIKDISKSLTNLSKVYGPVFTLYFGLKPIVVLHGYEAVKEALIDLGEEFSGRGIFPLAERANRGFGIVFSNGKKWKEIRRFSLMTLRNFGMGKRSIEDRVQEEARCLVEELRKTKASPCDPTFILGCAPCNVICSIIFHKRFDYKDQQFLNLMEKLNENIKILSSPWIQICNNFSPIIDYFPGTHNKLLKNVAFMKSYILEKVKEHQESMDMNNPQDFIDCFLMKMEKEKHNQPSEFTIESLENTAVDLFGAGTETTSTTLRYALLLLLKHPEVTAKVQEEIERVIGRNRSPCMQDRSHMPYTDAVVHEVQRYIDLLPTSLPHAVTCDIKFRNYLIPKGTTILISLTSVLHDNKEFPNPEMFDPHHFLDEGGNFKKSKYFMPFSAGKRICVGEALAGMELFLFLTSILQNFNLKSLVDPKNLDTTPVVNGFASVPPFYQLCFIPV

Assay [20] is described as follows: qHTS assay to identify small molecule antagonists of the TGF-beta/Smad signaling pathway - cell viability counter screen (AID 1346824). Further: nearly all actives have a fitted effect of over 50% in size. A digest of the protocol:
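SBE-bla HEK 293T cells were plated overnight at 37 C, then given compounds in DMSO plus TGF-beta1 (added as 0.25 ng/mL solution) for 5 hr. After the bla read, CellTiter-Glo was added to the same wells and luminescence read after 30 min at room temperature.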

Each structure is given as a SMILES string. “And” between values parts separate entries of the source, which are not always exact repeats. Equal entries are not always repeated. Records with an inconclusive call do not appear. Some structures have more than one record in an assay (separate samples or runs), and their calls can disagree. The source made the active and inactive calls. Unless noted, the call rests on the fitted dose curve; in most records, active means well fitted curve in the direction sought with a large enough effect in the repeat runs; inconclusive means weak or mixed curves; inactive means no such curve, though single readings can be large; an effect the other way counts as inactive or inconclusive.
On the % scale 0 is the no-effect control and ±100 the full control effect.

Chain of Cytochrome P450 2C19 (Homo sapiens) (P33261 whole entry, looked up): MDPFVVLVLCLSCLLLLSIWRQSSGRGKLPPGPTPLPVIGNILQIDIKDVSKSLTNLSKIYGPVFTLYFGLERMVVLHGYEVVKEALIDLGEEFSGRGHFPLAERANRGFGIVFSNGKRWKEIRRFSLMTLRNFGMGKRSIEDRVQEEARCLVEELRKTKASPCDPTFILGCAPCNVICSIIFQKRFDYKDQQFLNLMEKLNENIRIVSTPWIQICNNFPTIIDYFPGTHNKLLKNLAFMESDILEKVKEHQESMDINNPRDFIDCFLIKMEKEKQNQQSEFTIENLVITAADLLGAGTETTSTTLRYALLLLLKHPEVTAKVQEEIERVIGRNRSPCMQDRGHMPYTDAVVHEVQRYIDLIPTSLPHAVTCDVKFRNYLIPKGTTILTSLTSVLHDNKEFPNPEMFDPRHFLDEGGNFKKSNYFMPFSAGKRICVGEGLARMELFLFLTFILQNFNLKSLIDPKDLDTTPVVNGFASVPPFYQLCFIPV
Chain of Thyrotropin-releasing hormone receptor (Homo sapiens) (P34981 whole entry, looked up): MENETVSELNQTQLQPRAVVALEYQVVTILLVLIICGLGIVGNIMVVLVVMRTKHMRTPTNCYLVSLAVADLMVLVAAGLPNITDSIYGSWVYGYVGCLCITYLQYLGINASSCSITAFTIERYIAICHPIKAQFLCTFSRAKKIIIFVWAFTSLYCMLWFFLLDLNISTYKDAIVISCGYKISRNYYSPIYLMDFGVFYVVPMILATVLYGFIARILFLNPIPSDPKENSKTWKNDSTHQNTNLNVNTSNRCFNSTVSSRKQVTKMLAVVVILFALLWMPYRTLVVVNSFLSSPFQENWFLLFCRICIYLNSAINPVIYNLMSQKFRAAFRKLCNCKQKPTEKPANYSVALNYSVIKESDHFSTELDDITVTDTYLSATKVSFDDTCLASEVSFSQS
Chain of Cytochrome P450 2D6 (Homo sapiens) (P10635 whole entry, looked up): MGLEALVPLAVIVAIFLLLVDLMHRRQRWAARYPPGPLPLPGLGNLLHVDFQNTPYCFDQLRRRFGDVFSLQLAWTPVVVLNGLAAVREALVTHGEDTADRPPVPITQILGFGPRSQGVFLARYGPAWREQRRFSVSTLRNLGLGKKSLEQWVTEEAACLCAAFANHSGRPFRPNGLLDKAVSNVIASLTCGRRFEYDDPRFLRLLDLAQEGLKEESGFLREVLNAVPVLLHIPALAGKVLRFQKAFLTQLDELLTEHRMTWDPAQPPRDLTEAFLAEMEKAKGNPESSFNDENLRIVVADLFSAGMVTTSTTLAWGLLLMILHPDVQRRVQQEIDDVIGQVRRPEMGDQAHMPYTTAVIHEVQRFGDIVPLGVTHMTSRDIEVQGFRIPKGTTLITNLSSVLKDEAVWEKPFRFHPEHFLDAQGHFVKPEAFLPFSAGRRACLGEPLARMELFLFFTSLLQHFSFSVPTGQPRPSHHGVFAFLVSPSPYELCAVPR

On to `OCC(CO)N[C@H]1C[C@](O)(CO)[C@@H](O)[C@H](O)[C@H]1O`, for which the Potency entry in assay [1], in assay [2], in [3], in assay [4], in assay [6] and in assay [7] was “inactive” each time. The Potency entry in [8], in assay [9], in assay [10], in assay [11], in assay [12] and in assay [13] was “inactive” in each case. In addition, the Potency entry in assay [15], in [16], in assay [17], in assay [18] and in assay [19] was “inactive” in each case. The compound was called inactive in assay [5]. Further, the max activation in assay [14] is -3.54% (inactive).
Take `Nc1cc(S(=O)(=O)O)cc2cc(S(=O)(=O)O)cc(O)c12`: the Potency entry in assay [1], in assay [2], in [20], in [4], in [6] and in assay [7] was “inactive” throughout. Moreover, the Potency entry in assay [9] and in assay [11] was “inactive” each time. Besides, in assay [5], the call was inactive. Also, the Potency in assay [10] is 43.1 µM (active) and 61.1 µM (active); in assay [12], 54.5 µM (active); in assay [17], 35.6 µM (active); in [18], 19.9 µM (active) and 22.4 µM (active); in [19] it was 39.9 µM (active).
`CC(=O)CC(C)=O`: the Potency result in assay [1], in assay [2], in assay [3], in [4], in [6] and in assay [7] was “inactive” throughout. Also, the Potency result in [9], in assay [10], in [11], in assay [12], in assay [13] and in assay [17] was “inactive” each time. For the same compound, the Potency entry in [18] and in assay [19] was “inactive” in each case. Also, the call in assay [5] was inactive.
As to `CC(C)(O)CCC(C)(C)O`, the Potency result in assay [1], in assay [3], in assay [20], in assay [4], in [6] and in assay [7] was “inactive” each time. Also, the Potency result in assay [8], in assay [9], in assay [10], in [11], in [12] and in assay [13] was “inactive” each time. Moreover, the Potency entry in assay [17], in [18] and in [19] was “inactive” each time. Besides, in [5], the result was inactive.
In the case of `Oc1c(Cl)cc(Cl)c(Cl)c1Cc1c(O)c(Cl)cc(Cl)c1Cl`, the Potency in assay [1] is 48.6 µM (active); in assay [2], 43.1 µM (active); in [6], 12 µM (active) and 26.9 µM (active); in assay [7], 30.8 µM (active) and 34.7 µM (active) and inactive; in [8], 2.72 µM (active) and 1.72 µM (active) and 6.68 µM (active); in assay [18] it was 70.8 µM (active) and 79.6 µM (active) and inactive. For the same compound, the Potency in [19] was 2 µM (active) and 3.56 µM (active) and 1.74 µM (active). Also, the Potency entry in assay [20], in assay [9], in [11] and in assay [17] was “inactive” throughout. For the same compound, the compound was called inactive in assay [5]. For the same compound, in [14], the max activation is -22.6% (inactive).
On to `O=C(O)Cn1cnnn1`, for which the Potency result in assay [1], in [2], in [20], in assay [4], in assay [6] and in [7] was “inactive” each time. In addition, the Potency entry in assay [8], in [9], in assay [10], in assay [11], in assay [12] and in assay [13] was “inactive” in each case. For the same compound, the Potency entry in [17], in assay [18] and in assay [19] was “inactive” throughout. Moreover, the call in assay [5] was inactive.

(Values after PubChem BioAssay (Tox21).)
